Measured values published in PubChem BioAssay (EPA / NIEHS).
Where “and” joins values, the source holds several entries; their conditions need not be identical. Identical values can stand only once. Records with an inconclusive call do not appear. Some compounds were tested as several samples or in several runs, with calls that do not always agree. Calls of active or inactive are those of the source. Rule for the calls, unless noted: active = hit-call score of the fitted dose curve at least 0.9, where 1 is the maximum; inactive = score below 0.9.

What was measured:
[1] = read-out: Monokine induced gamma interferon (MIG), CXCL9 (gene 4283); assay: BSK_3C_MIG: BioMAP Diversity Plus: 3C Assay for Monokine induced gamma interferon (MIG) Biomarker Activity (AID 2283021); conditions: primary human endothelial cells (HUVEC); actives raise or lower the signal;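 for AC50: MIG protein level measured by immunoassay in the treated endothelial cultures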
How it was run: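 ELISA-measured MIG in dosed HUVEC 3C cultures at 24 h, analysed by bidirectional fitting with DMSO defining baseline activity.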

[2] = biological target: human Vitamin D Receptor (VDR), VDR (gene 7421) (UniProt P11473); assay: ATG_VDR_TRANS: Attagene TRANS-FACTORIAL HepG2 Assay for human Vitamin D Receptor (VDR) (AID 2283022; active = hit-call score of the fitted dose curve at least 0.9, where 1 is the maximum)
How it was run: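 RT-PCR/capillary electrophoresis read-out of reporter mRNA induction in transiently transfected HepG2; 24 h dosing; chimeric NR-Gal4 (TRANS format); gain-of-signal fit against DMSO baseline.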

[3] = BSK_3C_SRB: Viability Assessment in the BioMAP Diversity Plus: 3C Assay (AID 2283023); conditions: primary human endothelial cells (HUVEC);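 note: fitted both ways against DMSO so a hit may be signal rise or drop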
How it was run: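 HUVEC, 24 h post-dose; 10% TCA fix, 0.1% SRB stain, A560 nm. Bidirectional curve fit vs DMSO negative control.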

[4] = read-out: Matrix Metallopeptidase 1 (MMP1), MMP1 (gene 4312); assay: BSK_BE3C_MMP1: BioMAP Diversity Plus: BE3C Assay for Matrix Metallopeptidase 1 (MMP1) Biomarker Activity (AID 2283024); conditions: primary human bronchial epithelial cells; actives raise or lower the signal
How it was run: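 In this multiplexed primary-cell system, human bronchial epithelium received chemicals for 24 h before an ELISA for MMP1. Values reflect bidirectional fits normalised to the DMSO baseline.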

[5] = read-out: Pselectin, SELP (gene 6403); assay: BSK_4H_Pselectin: BioMAP Diversity Plus: 4H Assay for Pselectin Biomarker Activity (AID 2283026); conditions: primary human endothelial cells (HUVEC); actives raise or lower the signal
How it was run: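 Bidirectional fits against DMSO gave the endpoint. Cells: primary human umbilical vein endothelium, chemical-treated for 24 h before ELISA detection of P-selectin.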

[6] = BSK_4H_SRB: Viability Assessment in the BioMAP Diversity Plus: 4H Assay (AID 2283027); conditions: primary human endothelial cells (HUVEC);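 note: cells exposed to compound for 24 h before staining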;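 for AC50: curves fitted both ways versus DMSO so AC50 may be loss or gain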
How it was run: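 Cytotoxicity read-out in primary human endothelial cells: after 24 h compound exposure, cells were TCA-fixed (10%), stained with 0.1% SRB and absorbance taken at 560 nm. Values fitted in both directions relative to DMSO.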

[7] = BSK_BE3C_SRB: Viability Assessment in the BioMAP Diversity Plus: BE3C Assay (AID 2283028); conditions: primary human bronchial epithelial cells;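 for AC50: fitted both ways so AC50 may mark signal gain or loss versus DMSO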
How it was run: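 Primary human bronchial epithelium; chemical dosing, 24 h; 10% TCA fix, 0.1% SRB stain, A560; bidirectional fit vs DMSO baseline.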

[8] = read-out: Thrombomodulin, THBD (gene 7056); assay: BSK_3C_Thrombomodulin: BioMAP Diversity Plus: 3C Assay for Thrombomodulin Biomarker Activity (AID 2283029); conditions: primary human endothelial cells (HUVEC); actives raise or lower the signal
How it was run: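 In a multiplexed primary-cell system, human umbilical vein endothelium received chemical and was assayed 24 h later for thrombomodulin by ELISA. Parallel cultures were SRB-stained (0.1% SRB after 10% TCA fixation, read at 560 nm) to flag cytotoxicity.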

[9] = read-out: Urokinase-type plasminogen activator receptor (uPAR), PLAUR (gene 5329); assay: BSK_4H_uPAR: BioMAP Diversity Plus: 4H Assay for Urokinase-type plasminogen activator receptor (uPAR) Biomarker Activity (AID 2283030); conditions: primary human endothelial cells (HUVEC); actives raise or lower the signal
How it was run: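 HUVEC, 24 h post-dose; uPAR by ELISA; bidirectional fit vs DMSO baseline.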

[10] = read-out: Vascular endothelial growth factor receptor 2 (Homo sapiens) (UniProt P35968); assay: BSK_4H_VEGFRII: BioMAP Diversity Plus: 4H Assay for Vascular endothelial growth factor receptor 2 (VEGFR2) Biomarker Activity (AID 2283031); conditions: primary human endothelial cells (HUVEC); actives raise or lower the signal;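 for AC50: cell-surface VEGFR2 protein level quantified by ELISA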
How it was run: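 HUVEC (human primary), 4H system; 24 h post-dose; VEGFRII by ELISA; bidirectional curve fit vs DMSO baseline; gain or loss of signal scored.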

human Vitamin D Receptor (VDR), VDR (gene 7421), sequence (P11473 whole entry, looked up, the tested form may be a part): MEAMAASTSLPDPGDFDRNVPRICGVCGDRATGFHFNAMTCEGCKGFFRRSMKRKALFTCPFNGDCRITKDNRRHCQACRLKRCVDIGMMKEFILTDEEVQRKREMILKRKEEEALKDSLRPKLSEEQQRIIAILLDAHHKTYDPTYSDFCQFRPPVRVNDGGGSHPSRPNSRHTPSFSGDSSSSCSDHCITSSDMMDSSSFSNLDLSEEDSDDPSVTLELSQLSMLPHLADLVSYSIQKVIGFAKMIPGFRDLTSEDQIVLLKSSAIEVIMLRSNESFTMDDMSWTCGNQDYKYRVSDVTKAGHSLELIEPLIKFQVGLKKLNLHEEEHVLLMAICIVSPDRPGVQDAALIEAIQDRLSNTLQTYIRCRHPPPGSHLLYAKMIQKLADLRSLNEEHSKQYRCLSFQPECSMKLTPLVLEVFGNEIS

Row | Structure (SMILES) | outcome [1] | outcome [2] | outcome [3] | outcome [4] | outcome [5] | outcome [6] | outcome [7] | outcome [8] | outcome [9] | outcome [10] | AC50 [4] | AC50 [5] | AC50 [8] | AC50 [3] | AC50 [6] | AC50 [7] | AC50 [1] | AC50 [9] | AC50 [10]
1 | CCCCOCCOCCOC(=O)CCCCC(=O)OCCOCCOCCCC | inactive | inactive | inactive | inactive | inactive | inactive | inactive | inactive | inactive | inactive | – | – | – | – | – | – | – | – | –
2 | CC(=O)Nc1ccc(N=Nc2cc(C)ccc2O)cc1 | inactive | inactive | inactive | – | – | inactive | inactive | – | inactive | inactive | 24.7 µM (active) | 15.2 µM (active) | 7.5 µM (active) | – | – | – | – | – | –
3 | O=C(O)C(F)(F)C(F)(F)C(F)(F)C(F)(F)C(F)(F)C(F)(F)C(F)(F)C(F)(F)C(F)(F)C(F)F | inactive | – | – | inactive | inactive | – | – | – | inactive | inactive | – | – | 49.3 µM (active) and 46.1 µM (active) | 47.3 µM (active) and 49.5 µM (active) | 48.6 µM (active) and 45.8 µM (active) | 21 µM (active) and 20.7 µM (active) | – | – | –
4 | FC(F)(F)C(F)(F)C(F)(F)C(F)(F)C(F)(F)C(F)(F)C(F)(F)C(F)(F)CCS | inactive | inactive | inactive | inactive | inactive | inactive | inactive | inactive | inactive | inactive | – | – | – | – | – | – | – | – | –
5 | C=C(C)C(=O)OCC(F)(F)C(F)(F)C(F)(F)F | inactive | inactive | inactive | inactive | inactive | inactive | inactive | inactive | inactive | inactive | – | – | – | – | – | – | – | – | –
6 | COC(=O)CCC(F)(F)C(F)(F)C(F)(F)C(F)(F)F | inactive | inactive | inactive | inactive | inactive | inactive | inactive | inactive | inactive | inactive | – | – | – | – | – | – | – | – | –
7 | O=C(O)C=C(C(F)(F)F)C(F)(F)F | inactive | inactive | inactive | inactive | – | inactive | inactive | inactive | inactive | inactive | – | 22.4 µM (active) and 21.1 µM (active) | – | – | – | – | – | – | –
8 | FC(F)(I)C(F)(F)C(F)(F)C(F)(F)I | – | – | – | – | – | – | – | inactive | inactive | inactive | 44 µM (active) and 50.6 µM (active) and 22.7 µM (active) | 47.9 µM (active) and 30 µM (active) and 44.7 µM (active) | – | 55 µM (active) and 51 µM (active) and 51.9 µM (active) | 56.2 µM (active) and 42.7 µM (active) and 50.5 µM (active) | 50.1 µM (active) and 43.1 µM (active) and 44.2 µM (active) | 52.8 µM (active) and 46.1 µM (active) and 55.3 µM (active) | 50.3 µM (active) and 57.1 µM (active) | 18.7 µM (active) and 45.2 µM (active)
9 | C=CC(=O)OCC(F)(F)C(F)(F)C(F)(F)C(F)(F)C(F)(F)C(F)(F)C(F)(F)F | inactive | inactive | inactive | inactive | inactive | inactive | inactive | inactive | inactive | inactive | – | – | – | – | – | – | – | – | –
10 | CCCCNc1ccccc1 | inactive | inactive | inactive | inactive | inactive | inactive | inactive | inactive | inactive | inactive | – | – | – | – | – | – | – | – | –
11 | C=CC(=O)OCC(F)(F)C(F)(F)C(F)(F)C(F)(F)COC(=O)C=C | – | inactive | – | – | – | – | inactive | inactive | – | inactive | 20.4 µM (active) and 20.5 µM (active) | 20.6 µM (active) and 28.9 µM (active) | – | 34.8 µM (active) and 24.8 µM (active) | 47.1 µM (active) and 44.8 µM (active) | – | 23.5 µM (active) and 26.4 µM (active) | 57.8 µM (active) and 55.1 µM (active) | 9.64 µM (active)
12 | FC(F)(F)C(F)(F)CNCC(F)(F)C(F)(F)F | inactive | inactive | inactive | inactive | inactive | inactive | inactive | inactive | inactive | inactive | – | – | – | – | – | – | – | – | –
13 | C=CC(F)(F)C(F)(F)C(F)(F)C(F)(F)C(F)(F)C(F)(F)C(F)(F)C(F)(F)F | inactive | – | inactive | inactive | inactive | inactive | inactive | inactive | inactive | inactive | – | – | – | – | – | – | – | – | –
14 | OCC(F)(F)C(F)(F)C(F)(F)C(F)F | inactive | inactive | inactive | inactive | inactive | inactive | inactive | inactive | inactive | inactive | – | – | – | – | – | – | – | – | –
15 | Oc1ccc(Nc2ccccc2)cc1 | inactive | inactive | inactive | inactive | inactive | inactive | inactive | inactive | – | inactive | – | – | – | – | – | – | – | 3.14 µM (active) | –
16 | FC(F)(F)C(F)(F)C(F)(F)C(F)(F)C(F)(F)C(F)(F)CCS | inactive | inactive | inactive | inactive | inactive | inactive | inactive | inactive | inactive | inactive | – | – | – | – | – | – | – | – | –
17 | O=S(=O)(OCCOC(F)(F)F)C(F)(F)F | inactive | inactive | inactive | inactive | inactive | inactive | inactive | inactive | inactive | inactive | – | – | – | – | – | – | – | – | –
18 | O=C(CC(=O)C(F)(F)C(F)(F)F)C(F)(F)F | inactive | inactive | inactive | inactive | inactive | inactive | inactive | inactive | inactive | inactive | – | – | – | – | – | – | – | – | –
19 | FC(F)(F)C(F)(F)C(F)(F)C(F)(F)C(F)(F)C(F)(F)C(F)(F)C(F)(F)F | inactive | inactive | inactive | inactive | inactive | inactive | inactive | inactive | inactive | inactive | – | – | – | – | – | – | – | – | –
20 | CCCCCCC(C)OC(=O)CCCCC(=O)OC(C)CCCCCC (stereo not drawn) | inactive | inactive | inactive | inactive | inactive | inactive | inactive | inactive | inactive | inactive | – | – | – | – | – | – | – | – | –
21 | OCC(F)(F)C(F)(F)C(F)(F)C(F)(F)C(F)(F)C(F)F | inactive | inactive | inactive | inactive | inactive | inactive | inactive | inactive | inactive | inactive | – | – | – | – | – | – | – | – | –
22 | CO[Si](OC)(c1ccccc1)c1ccccc1 | inactive | inactive | – | inactive | inactive | inactive | inactive | inactive | inactive | inactive | – | – | – | 36.9 µM (active) | – | – | – | – | –
23 | FC(F)(F)C(F)(F)C(F)(F)N(C(F)(F)C(F)(F)C(F)(F)F)C(F)(F)C(F)(F)C(F)(F)F | inactive | inactive | inactive | inactive | inactive | inactive | inactive | inactive | inactive | inactive | – | – | – | – | – | – | – | – | –
24 | O=P(O)(O)OCCC(F)(F)C(F)(F)C(F)(F)C(F)(F)C(F)(F)C(F)(F)F | inactive | – | inactive | inactive | inactive | inactive | inactive | inactive | inactive | inactive | – | – | – | – | – | – | – | – | –
25 | FC(F)(F)C(F)(F)C(F)(F)C(F)(F)C(F)(F)CCI | inactive | inactive | inactive | – | inactive | inactive | inactive | inactive | inactive | inactive | 30 µM (active) and 19.5 µM (active) | – | – | – | – | – | – | – | –
26 | CCCCCCCCC(F)(F)C(F)(F)C(F)(F)C(F)(F)C(F)(F)C(F)(F)F | inactive | inactive | inactive | inactive | inactive | inactive | inactive | inactive | inactive | inactive | – | – | – | – | – | – | – | – | –
27 | O=C(O)C(F)(OC(F)(F)C(F)(OC(F)(F)C(F)(F)C(F)(F)F)C(F)(F)F)C(F)(F)F (stereo not drawn) | inactive | inactive | inactive | inactive | inactive | inactive | inactive | inactive | inactive | inactive | – | – | – | – | – | – | – | – | –
28 | FC(F)(F)C(F)(F)C(F)(F)C(F)(F)C(F)(F)C(F)(F)CC1CO1 (stereo not drawn) | inactive | – | inactive | inactive | inactive | inactive | inactive | inactive | inactive | inactive | – | – | – | – | – | – | – | – | –
